The other results are listed elsewhere or left out. Calls of active or inactive are those of the source.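 The calls were made as follows: active = mean inhibition over triplicate wells above a set limit taken from the primary lipase screen (cut at about 34% in these data); inactive = the rest.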
Molecular target: Diacylglycerol lipase-beta (Homo sapiens) (UniProt Q8NCG7)
Test: human DAGLB lipase activity inhibition – biochemical, fluorescence, HEK293T membranes, confirmation (AID 504445);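 also: 0% = DAGLB with DMSO and 100% = wells lacking DAGLB enzyme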
Details: HEK293T DAGLB membrane lysate, EnzChek fluorogenic substrate; at 5.17 µM; stronger effect = higher value

Sequence of Diacylglycerol lipase-beta (Homo sapiens) (Q8NCG7 whole entry, looked up): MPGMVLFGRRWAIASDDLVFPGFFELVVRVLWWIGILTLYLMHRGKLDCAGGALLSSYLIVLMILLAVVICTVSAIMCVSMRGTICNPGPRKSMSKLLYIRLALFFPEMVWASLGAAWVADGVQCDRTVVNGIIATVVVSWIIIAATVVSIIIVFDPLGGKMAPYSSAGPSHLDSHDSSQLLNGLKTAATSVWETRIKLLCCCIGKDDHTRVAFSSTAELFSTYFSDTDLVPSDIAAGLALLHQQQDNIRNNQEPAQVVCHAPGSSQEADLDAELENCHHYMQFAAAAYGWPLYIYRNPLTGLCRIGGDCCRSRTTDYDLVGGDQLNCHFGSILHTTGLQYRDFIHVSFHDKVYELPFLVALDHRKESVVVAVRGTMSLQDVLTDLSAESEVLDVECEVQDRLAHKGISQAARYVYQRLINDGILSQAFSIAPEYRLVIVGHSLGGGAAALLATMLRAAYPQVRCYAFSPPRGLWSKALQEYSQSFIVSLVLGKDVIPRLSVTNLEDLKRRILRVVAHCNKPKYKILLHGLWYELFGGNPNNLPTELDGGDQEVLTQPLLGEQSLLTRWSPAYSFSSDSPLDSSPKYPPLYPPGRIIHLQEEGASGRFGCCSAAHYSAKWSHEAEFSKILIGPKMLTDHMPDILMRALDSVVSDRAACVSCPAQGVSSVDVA

SMILES | inhibition
O=C(Oc1cccc(N2C(=O)C3C4c5ccccc5C(c5ccccc54)C3C2=O)c1)c1ccco1 (configuration not stated) | 31.9% (inactive)
COc1ccc(Br)cc1/C=N/Nc1ccc(S(=O)(=O)Nc2ccccc2C(=O)O)cc1[N+](=O)[O-] | 27.4% (inactive)
COc1cccc(/C=N/Nc2ccc(S(=O)(=O)Nc3ccccc3C(=O)O)cc2[N+](=O)[O-])c1O | 49.7% (active)
Cc1oc2cc([N+](=O)[O-])c(O)c([N+](=O)[O-])c2c1C(=O)c1ccc(Br)cc1 | 49.9% (active)
Cc1ccc(/C=N/NC(=O)C(NC(=O)c2ccccc2)c2n[nH]c(=O)c3ccccc23)cc1 (configuration not stated) | 27.9% (inactive)
Cc1ccc(S(=O)(=O)/N=C2\C=C(NS(=O)(=O)c3ccc(C)cc3)C(=O)c3ccccc32)cc1 | 18.2% (inactive)
O=C(NNc1c2ccccc2nc2ccccc12)c1cc2ccccc2cc1O | 63.4% (active)
